Assay: binders of probe aFST on microarray, primary screen, stem cell growth factor project, biochemical, small-molecule microarray, fluorescence 635/667 (AID 1086);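 also: score merges 667 nm fluorescence with signal-to-noise of each printed compound spot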
Conditions: higher = more signal

Structure (SMILES) | composite z-score
Cc1ccc(S(=O)(=O)N2[C@@H](c3ccccc3)C(C(=O)O)=CC[C@H]2c2ccccc2)cc1 | 0.273
CC[C@H]1C2=C3C(CC[C@H]4C(OC)OC[C@](C)([C@@H]34)N(C(=O)OC(C)(C)C)C2)C(CO)C1CO (stereo partly specified) | 1.87
C=CCN1C(=O)[C@@]2(O[C@@H](CCn3cc([C@H](O)c4ccccc4)nn3)[C@H]([Si](C)(C)c3ccc(OC)cc3)[C@H]2C)c2cc(N3CCOC3=O)ccc21 | -0.0319
CO[C@@H]1COC(=O)CC=C[C@@H](C)[C@H](OC)COC(=O)CC=C[C@H]1C | 0.169
CCCC[C@H]1OB(O)C[C@H]2C1=C(COC)C[C@H]1C(=O)N(Cc3ccccc3)C(=O)[C@H]12 | 0.633
C=CC[C@@]1(C(=O)N2CCOCC2)N=C(c2ccc(OCCCO)cc2)O[C@@H]1c1ccccc1 | -0.298
COc1ccc([Si](C)(C)[C@@H]2[C@@H](CCO)O[C@]3(C(=O)N(Cc4ccc(NC(=O)[C@H](C)O)cc4)c4ccccc43)[C@H]2C)cc1 | 0.152
COc1ccc([Si](C)(C)[C@H]2[C@H](CC(=O)N(CCO)Cc3ccccc3)O[C@@]3(C(=O)N(C)c4ccccc43)[C@@H]2C)cc1 | 0.291
NC(=O)[C@H]1[C@@H]2C(=O)O[C@@H](c3ccccc3)[C@@H](c3ccccc3)N2[C@@H](c2ccc(O)cc2)[C@]12C(=O)Nc1ccc(C#CCCO)cc12 | -0.605
CO[C@H]1O[C@H](CO)[C@@H](OC(=O)Nc2ccc3c(c2)OCO3)[C@H](OC(=O)Nc2ccccc2)[C@@H]1OC(=O)Nc1ccccc1 | 0.188
CC(C)(C)OC(=O)CC[C@@]1(C(=O)NCc2ccccc2)N=C(c2ccc(OCCCO)cc2)O[C@@H]1c1ccccc1 | 1.14
C[C@@H]1CC[C@H]2C(=O)N3CCC[C@H]3C(=O)N2[C@H]1c1ccc(Br)cc1 | -0.0423
C=CCNC(=O)[C@H]1[C@@H]2C(=O)O[C@@H](c3ccccc3)[C@@H](c3ccccc3)N2[C@@H](c2ccc(O)cc2)[C@]12C(=O)Nc1ccc(C#CCNC(N)=O)cc12 | -0.526
O=C(NCc1ccccc1)[C@@]1(Cc2ccccc2)COC(c2ccc(OCCCO)cc2)=N1 | 0.792
COc1ccc(C(=O)Nc2ccc(CN3C(=O)[C@]4(O[C@H](CCn5cc(CCO)nn5)[C@@H]([Si](C)(C)c5ccc(OC)cc5)[C@@H]4C)c4ccccc43)cc2)cc1 | -0.177
O=C1C2C=CC(C(O)c3ccccc3)N(n3cnnc3)C2C(=O)N1Cc1ccccc1 (stereo unspecified) | 0.364
O=C1c2ccccc2[C@](Cc2ccccc2I)(C(=O)NCC(F)(F)F)[C@H](c2ccc(CO)cc2)N1Cc1ccccc1C(F)(F)F | 1.16
COCCCNC(=O)[C@@]1(Sc2ccc(C)cc2)CC(=O)N(Cc2cc(C(F)(F)F)cc(C(F)(F)F)c2)[C@@H]1c1ccc(CO)cc1I | -0.265

Structure (SMILES) | composite z-score
CC1CC/C=C\[C@H]2OC34C=CCN(Cn5nnc6ccccc65)C(=O)[C@H]3N(C(C)CO)C(=O)[C@@H]4C2C(=O)O1 (stereo partly specified) | -0.134
COCCOC(=O)N1C(=O)[C@@]2(c3cc(C#CCNC(N)=O)ccc31)[C@H](C(=O)N1CCCCCCC1)[C@H]1C(=O)O[C@H](c3ccccc3)[C@H](c3ccccc3)N1[C@@H]2c1ccccc1OCCO | 1.29
CO[C@H]1COC(=O)CC=C[C@H](C)[C@@H](OC)COC(=O)CC=C[C@@H]1C | -0.055
C=CCNC(=O)[C@H]1[C@@H]2C(=O)O[C@@H](c3ccccc3)[C@@H](c3ccccc3)N2[C@@H](c2ccccc2OCCO)[C@]12C(=O)N(C(=O)OCCOC)c1ccc(C#CCC(C(=O)OC)C(=O)OC)cc12 | 0.336
CCc1cccc(NC(=O)O[C@H]2[C@H](OC(=O)Nc3ccccc3)[C@@H](OC(=O)Nc3ccccc3)[C@@H](OC)O[C@@H]2CO)c1 | 0.891
O=C1O[C@@H](c2ccccc2)[C@@H](c2ccccc2)N2[C@@H](c3ccccc3OCCO)[C@]3(C(=O)Nc4ccc(C#CC5=CCCCC5)cc43)[C@@H](C(=O)O)[C@H]12 | 0.415
O=C1C[C@@](C(=O)NCCN2CCOCC2)(c2ccc([N+](=O)[O-])cc2)[C@@H](c2ccc(CO)cc2)N1C1CCCCC1 | 0.133
C[C@H]1NC(=O)[C@@H](C)NC(=O)[C@@]23C(=O)N[C@@H](Cc4ccccc4)C2[C@H](C)[C@@]2(C)O[C@H]2C3/C=C/C/C=C\CNC1=O (stereo partly specified) | -0.41
CCC#CCN(Cc1ccccc1Br)[C@H](/C=C/c1ccccc1)[C@@H](O)Cc1ccccc1 | -0.465
C=C(COC)/C(=C/C[C@@H](OC(C)=O)c1cccc(OCCO)c1)c1cc(C(=O)OC)ccc1OC | 0.105
O=C/C=C/c1ccccc1Cl | 0.224
Cc1ccc(S(=O)(=O)c2cc3oc2CC[C@@H](CO)NC(=O)N(C)Cc2cn(nn2)C[C@H](Cc2ccccc2)NC3=O)cc1 | -0.265
O=C1O[C@H](c2ccccc2)[C@H](c2ccccc2)N2[C@H]1[C@@H](C(=O)Nc1nc3ccccc3s1)[C@]1(C(=O)Nc3ccc(C#CC4=CCCCC4)cc31)[C@H]2c1ccccc1OCCO | 0.459
C=CCC1=C[C@H]2[C@H]([C@@H]3C=C[C@]2(CC=C)C(=O)[C@]32CO2)[C@@]2(CO2)C1=O | 0.501
CC(C)N1CC=CC23O[C@@H]4/C=C\CCCOC(=O)C4[C@H]2C(=O)N(CCO)[C@@H]3C1=O (stereo partly specified) | -0.219
C=CCC(OC(C)=O)[C@@H]1[C@@H](N(Cc2cc3ccccc3o2)C(=O)Cc2ccc(F)cc2)c2cc(OCCCO)ccc2N1C(=O)c1ccc(-c2ccccc2)cc1 (stereo partly specified) | 0.141
C=CCc1cccc([C@H]2N[C@H](C(=O)O)CC[C@@H]2C)c1 | -0.099
CCOC(=O)C[C@H]1[C@H](OC(=O)Cc2ccc3c(c2)OCO3)[C@@H](NC(=O)c2ccc3ccccc3c2)c2cc(OCCCO)ccc2N1C(=O)Cc1ccc(OC)cc1 | 0.533
